C diff HTS: inhibitors of Clostridium difficile growth | growth activity, negative = inhibition, % at 16 µg/mL (by protocol) | Clostridium difficile clinical isolate growth, OD600, 24 h; active compounds read low | 0.25% of 86,000 active;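 active means mean growth activity at or below -80% and every replicate also at or below -80%; inconclusive means mean at or below -80% but some replicate above -80%; inactive means mean growth activity above -80%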;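 further: 0% = DMSO wells and -100% = levofloxacin 16 µg/mL wells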
T cruzi growth-1: T. cruzi proliferation inhibition | AID 624255 | T. cruzi beta-gal in NIH3T3, GalScreen luminescence, 90 h | inhibition, % at 8.34 µM | 5.9% of 77,000 active;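 active means mean inhibition above about 93%, with at least 55% of replicates each passing it, limit read from the data, passing the limit was not always enough; inconclusive means only one of those two conditions holds; inactive means neither condition holds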
Pf Dd2 inh: inhibitors of Plasmodium falciparum Dd2 growth; P. falciparum Dd2 growth, SYBR Green, 72 h; active compounds read low; 2.3% of 94,000 active; activity change, % at 10 µM; in the data active means activity change below about -80%; inconclusive means no clear call, values can overlap the other calls
T cruzi growth-2: inhibitors of T. cruzi proliferation; shares compounds with T cruzi growth-1; T. cruzi beta-gal in NIH3T3, GalScreen luminescence, 90 h; inhibition, % at 8.35 µM; 72% of 5,600 active; AID 651739;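 active means mean replicate inhibition above about 95% and at least 55% of replicates individually reaching it, limit read from the data; inconclusive means only one of the two criteria is met; inactive means neither criterion is met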
T cruzi growth-3: inhibitors of T. cruzi proliferation | AID 651740 | shares compounds with T cruzi growth-1 | 21% of 5,600 active | T. cruzi beta-gal in NIH3T3, GalScreen luminescence, 90 h | inhibition, % at 2.09 µM;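 active means mean inhibition above about 95%, with at least 55% of replicates also reaching it, limit read from the data; inconclusive means meets just one of the two conditions; inactive means meets neither condition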;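 further: plate controls were neutral control median for no effect and positive control median for full effect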
3T3 cytotox: kills mouse NIH/3T3 fibroblasts | cytotoxicity (signal decrease), % at 8.35 µM | NIH/3T3 viability, CellTiter-Glo ATP luminescence, 90 h | 14% of 5,600 active | shares compounds with T cruzi growth-1;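 active means mean signal decrease across replicates above about 35% based on untreated-well scatter, with enough replicates individually passing, limit read from the data; inconclusive means no rule stated though some were filed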;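 further: 0% = median of neutral control wells and 100% = median of positive control wells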
NIH3T3 tox 2: cytotoxicity in mouse NIH/3T3 fibroblasts | inhibition, % at 24.9 µM | shares compounds with T cruzi growth-1 | 56% of 5,600 active | NIH/3T3 viability, CellTiter-Glo ATP luminescence, 90 h;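 active means mean loss of cell viability signal at or above a set limit, and enough replicates individually reaching it; inconclusive means meets only the mean limit or only the replicate share; inactive means meets neither condition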;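 further: 0% = median of neutral control wells and 100% = median of positive control wells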
The depositor's hits bear a star; u = inconclusive; x = no result shown. Only some compounds are listed: those with a hit (about 6.8% of all), similar ones and a draw of the others.

SMILES	C diff HTS	T cruzi growth-1	Pf Dd2 inh	T cruzi growth-2	T cruzi growth-3	3T3 cytotox	NIH3T3 tox 2
C[C@@H]1CCCCO[C@H](CN(C)C(=O)Nc2cccc3ccccc23)[C@H](C)CN([C@@H](C)CO)C(=O)c2cc(NC(=O)Nc3ccc(C(F)(F)F)cc3)ccc2O1	6	109*	-63	111*	113*	7	12
COc1cccc(NC(=O)N(C)C[C@H]2Oc3cc(C#Cc4ccc(F)cc4)ccc3S(=O)(=O)N([C@H](C)CO)C[C@H]2C)c1	6	81	-71	x	x	x	x
CC(C)NC(=O)N1CCCCN2[C@H](C1)[C@H](c1ccc(C#CC3CC3)cc1)[C@@H]2CO	14	36	0	x	x	x	x
C[C@@H]1CCCCO[C@@H](CN(C)Cc2ccc3c(c2)OCO3)[C@@H](C)CN([C@H](C)CO)C(=O)c2cc(NC(=O)c3ccccc3)ccc2O1	7	x	10	x	x	x	x
COc1ccc2c3c(n(C)c2c1)[C@@H](CO)N(C(=O)c1cccc(F)c1)CC31CCN(CC2CC2)CC1	x	x	0	x	x	x	x
COc1ccc(S(=O)(=O)Nc2ccc3c(c2)C(=O)N([C@H](C)CO)C[C@@H](C)[C@H](CN(C)S(=O)(=O)c2ccccc2)OCCCC[C@@H](C)O3)cc1	-8	x	-64	x	x	x	x
COc1cccc(-c2ccc3c(c2)O[C@@H](CN(C)Cc2ccncc2)[C@@H](C)CN([C@@H](C)CO)S3(=O)=O)c1	1	x	-65	x	x	x	x
CCNC(=O)[C@H]1[C@H](CO)[C@H]2Cn3c(ccc(/C=C/c4ccccc4)c3=O)[C@@H]1N2CC	-1	29	-3	x	x	x	x
C[C@H]1CN([C@@H](C)CO)C(=O)c2cc(C#CCN(C)C)cnc2O[C@H]1CN(C)Cc1ccccc1F	2	-1	1	x	x	x	x
C[C@H](CO)N1C[C@H](C)[C@H](CN(C)Cc2cncnc2)Oc2cc(-c3ccncc3)ccc2S1(=O)=O	3	u	13	79	79	46*	49*
C[C@H](CO)N1C[C@H](C)[C@@H](CN(C)Cc2cccnc2)Oc2cc(-c3ccccc3F)ccc2S1(=O)=O	-1	95	-3	x	x	x	x
N#C[C@H]1[C@@H](c2ccc(C#Cc3ccccc3F)cc2)[C@@H](CO)N1C(=O)C1CC1	7	103*	-65	104*	104*	5	30*
C[C@@H]1CCCCO[C@H](CN(C)C(=O)Nc2ccc(C(F)(F)F)cc2)[C@@H](C)CN([C@@H](C)CO)C(=O)c2cc(NC(=O)Cc3ccccc3)ccc2O1	-2	u	-89*	101*	114*	2	u
CCCNC(=O)N(C)C[C@H]1Oc2cc(-c3ccccc3)ccc2S(=O)(=O)N([C@@H](C)CO)C[C@H]1C	-7	89	0	x	x	x	x
CC=Cc1ccc2n(c1=O)C[C@@H]1[C@@H](CO)[C@H](C(=O)N3CCc4ccccc4C3)[C@H]2N1Cc1ccccc1 (mixture of isomers)	9	85	-7	x	x	x	x
CO[C@H]1CN(C)C(=O)c2ccc(NC(=O)C3CC3)cc2OC[C@@H](C)N(C(=O)c2cnccn2)C[C@@H]1C	-5	x	36	x	x	x	x
C[C@H]1CN([C@@H](C)CO)C(=O)c2cc(C3=CCCC3)cnc2O[C@H]1CN(C)C(=O)Nc1ccc(C(F)(F)F)cc1	17	52	-35	x	x	x	x
COc1ccc(NC(=O)N2CCCCN3[C@H](C2)[C@@H](c2ccc(C#Cc4ccccn4)cc2)[C@@H]3CO)cc1	-1	103*	-16	103*	94	9	38*
C[C@@H]1CCCCO[C@@H](CN(C)Cc2ccc(C(F)(F)F)cc2)[C@@H](C)CN([C@@H](C)CO)C(=O)c2cc(NC(=O)CCCN(C)C)ccc2O1	-2	100*	-85*	105*	87	-5	102*
CCCC#Cc1ccc([C@@H]2[C@H](CO)N3C(=O)CN(C(=O)NC4CCCC4)C[C@@H]23)cc1	3	x	-3	x	x	x	x
COc1ccc(C#Cc2ccc3c(c2)[C@@H]2[C@@H](CCN2C(=O)c2ccccc2F)[C@@H](CO)N3)cc1	31	106*	-35	102*	70	20	17
O=C(NCC[C@H]1CC[C@@H](NC(=O)c2ccc3c(c2)OCO3)[C@@H](CO)O1)Nc1ccc(Cl)cc1	-1	x	-36	x	x	x	x
CO[C@@H]1CN(C)C(=O)c2cc(NC(=O)Nc3cc(F)ccc3F)ccc2OC[C@@H](C)N(C(=O)c2ccccn2)C[C@@H]1C	-8	44	10	x	x	x	x
CC(C)NC(=O)Nc1ccc2c(c1)C(=O)N([C@H](C)CO)C[C@@H](C)[C@@H](CN(C)C(=O)Nc1ccc(C(F)(F)F)cc1)OCCCC[C@@H](C)O2	45	105*	-73	104*	92	12	20
C[C@@H]1CCCCO[C@H](CN(C)Cc2ccc3c(c2)OCO3)[C@H](C)CN([C@H](C)CO)C(=O)c2cc(NC(=O)Nc3ccccc3)ccc2O1	20	114*	u	u	103*	10	104*
SMILES	C diff HTS	T cruzi growth-1	Pf Dd2 inh	T cruzi growth-2	T cruzi growth-3	3T3 cytotox	NIH3T3 tox 2
CN1c2ccc(Br)cc2[C@@H]2[C@@H](CCN2C(=O)C2CC2)[C@H]1CO	-4	61	-47	x	x	x	x
C[C@@H]1CCCCO[C@@H](CN(C)C(=O)CCC(F)(F)F)[C@H](C)CN([C@@H](C)CO)C(=O)c2cc(NS(=O)(=O)c3cn(C)cn3)ccc2O1	1	17	24	x	x	x	x
C[C@H]1CN([C@@H](C)CO)C(=O)c2cccc(NC(=O)c3ccncc3)c2O[C@H]1CN(C)Cc1ccc(C(F)(F)F)cc1	6	94	4	x	x	x	x
CC(C)NC(=O)N1CCCCN2[C@H](C1)[C@@H](c1ccc(C#CC3CC3)cc1)[C@@H]2CO	3	74	-18	x	x	x	x
C[C@@H]1CN([C@H](C)CO)C(=O)c2cc(NC(=O)Cc3ccccc3)ccc2O[C@@H](C)CCCCO[C@@H]1CN(C)Cc1ccc(C(F)(F)F)cc1	x	-11	-49	x	x	x	x
CO[C@H]1CN(C)C(=O)c2cc(NC(=O)C3CCCC3)ccc2OC[C@H](C)N(C(=O)CC2CC2)C[C@@H]1C	x	-8	4	x	x	x	x
C[C@H](CO)N1C[C@H](C)[C@@H](CN(C)Cc2ccc(Cl)c(Cl)c2)Oc2c(NC(=O)CCCCCC(=O)Nc3ccccc3N)cccc2C1=O	-13	x	-72	x	x	x	x
Cc1ccc(S(=O)(=O)Nc2ccc3c(c2)C(=O)N([C@@H](C)CO)C[C@@H](C)[C@@H](CN(C)Cc2ccc4c(c2)OCO4)OCCCC[C@H](C)O3)cc1	-9	u	-63	86	u	61*	104*
COc1ccc(-c2ccc([C@H]3[C@H](C#N)N(C(=O)NC4CCCC4)[C@H]3CO)cc2)cc1	1	u	-35	80	28	13	25
C[C@H](CO)N1C[C@H](C)[C@H](CN(C)CC2CC2)Oc2cc(C#Cc3cccc(F)c3)ccc2S1(=O)=O	3	x	-44	x	x	x	x
C[C@H](CO)N1C[C@H](C)[C@@H](CN(C)Cc2ccc3c(c2)OCO3)OCCCC[C@H](C)Oc2ccc(NC(=O)Nc3ccc(F)cc3)cc2C1=O	0	103*	16	100*	81	18	43*
CCS(=O)(=O)NCC[C@@H]1CC[C@@H](NC(=O)Cc2ccccn2)[C@H](CO)O1	x	-59	-27	x	x	x	x
